target: PLS1; experiment: pooled miR-30 sensor sort-seq; sequence = guide strand; settings: shRNA
Note: reference of the scale not given here.

Question: For ATTCCTTTCATTTAGGTCCTGC, which sensor-assay potency score (higher = more potent) is on record?
Answer: The sensor-assay potency score (higher = more potent) was 0.408.

Question: For TTGTAGTTCTTCAAGCTCCTCC, which sensor-assay potency score (higher = more potent) is on record?
Answer: The sensor-assay potency score (higher = more potent) was 0.438.

Question: For TTTGCTTTTTAATTCTTGCATT, which sensor-assay potency score (higher = more potent) is on record?
Answer: The sensor-assay potency score (higher = more potent) was -1.04.

target: PLTP; experiment: as above; settings: shRNA

Question: How did the sensor-assay potency score (higher = more potent) turn out when TACACCTTCAAGAACCAGTAGA was run?
Answer: The sensor-assay potency score (higher = more potent) was -0.191.

Question: How did the sensor-assay potency score (higher = more potent) turn out when ATAGATTCGGAACCTGCGCAGG was run?
Answer: The sensor-assay potency score (higher = more potent) was -1.18.

Question: TTGGACACTTTCATCCGTCCAG was tested. Which sensor-assay potency score (higher = more potent) did it give?
Answer: The sensor-assay potency score (higher = more potent) was -0.0718.

Question: Which sensor-assay potency score (higher = more potent) does the source give for TTAAATTGGGTACAGCTTCAAA here?
Answer: Its sensor-assay potency score (higher = more potent) is -1.22.

Question: TTCTTCTCAATCACCTCTCGCA was tested. Which sensor-assay potency score (higher = more potent) did it give?
Answer: Its sensor-assay potency score (higher = more potent) is -0.149.

Question: For TTGAGCAGGACCGTCCCTGCGT, which sensor-assay potency score (higher = more potent) is on record?
Answer: The sensor-assay potency score (higher = more potent) was -0.0816.

Question: For TTGGAATAGATTCGGAACCTGC, which sensor-assay potency score (higher = more potent) is on record?
Answer: The sensor-assay potency score (higher = more potent) was -0.704.

Question: Which sensor-assay potency score (higher = more potent) does the source give for TACAGCTTCAAATCCCGTCTTC here?
Answer: Its sensor-assay potency score (higher = more potent) is -0.171.

Question: ACATTGGACACTTTCATCCGTC was tested. Which sensor-assay potency score (higher = more potent) did it give?
Answer: The sensor-assay potency score (higher = more potent) was 0.0628.

Question: With TTGAAGCATCAGCTCCTGCTGT as the sequence, how does the sensor-assay potency score (higher = more potent) read?
Answer: The sensor-assay potency score (higher = more potent) was 0.293.

Question: For TCATACACCTTCAAGAACCAGT, which sensor-assay potency score (higher = more potent) is on record?
Answer: The sensor-assay potency score (higher = more potent) was 0.217.

Question: TCATACACCTTCTTGAAGGTTC was tested. Which sensor-assay potency score (higher = more potent) did it give?
Answer: Its sensor-assay potency score (higher = more potent) is -0.197.

target: PLXNA3; experiment: as above; settings: shRNA

Question: For TTGTAGTCGATCTGCTGACGGA, which sensor-assay potency score (higher = more potent) is on record?
Answer: Its sensor-assay potency score (higher = more potent) is -0.986.

Question: Which sensor-assay potency score (higher = more potent) does the source give for TAGATCTCGGAGACCATCTTGC here?
Answer: Its sensor-assay potency score (higher = more potent) is -0.165.

Question: TGTCTTGTAGTCGATCTGCTGA was tested. Which sensor-assay potency score (higher = more potent) did it give?
Answer: The sensor-assay potency score (higher = more potent) was -0.0226.

Question: TTGTGTGTCCGAGACAGTGAGC was tested. Which sensor-assay potency score (higher = more potent) did it give?
Answer: Its sensor-assay potency score (higher = more potent) is -0.941.

Question: TTGTTGATGTTGTCCACGGGGG was tested. Which sensor-assay potency score (higher = more potent) did it give?
Answer: Its sensor-assay potency score (higher = more potent) is -0.257.

Question: With TAGTCTATGAGCAGCAGCTTGT as the sequence, how does the sensor-assay potency score (higher = more potent) read?
Answer: Its sensor-assay potency score (higher = more potent) is -0.951.

Question: With TACAAGGACAGCGTGTCTGAGG as the sequence, how does the sensor-assay potency score (higher = more potent) read?
Answer: Its sensor-assay potency score (higher = more potent) is -0.523.

Question: With TAGTAGGTAAAGGAGGAGCGGT as the sequence, how does the sensor-assay potency score (higher = more potent) read?
Answer: The sensor-assay potency score (higher = more potent) was -1.08.

Question: Which sensor-assay potency score (higher = more potent) does the source give for TAGAACTCTGAGTCTCCCGCGC here?
Answer: Its sensor-assay potency score (higher = more potent) is -0.24.

Question: Which sensor-assay potency score (higher = more potent) does the source give for ATCTCGGAGACCATCTTGCTGC here?
Answer: Its sensor-assay potency score (higher = more potent) is -1.06.

Question: ATGTCGAACACGAACTGCGGGT was tested. Which sensor-assay potency score (higher = more potent) did it give?
Answer: Its sensor-assay potency score (higher = more potent) is -1.37.

Question: How did the sensor-assay potency score (higher = more potent) turn out when TCACACTCGATCTTGGTGGTGA was run?
Answer: Its sensor-assay potency score (higher = more potent) is 0.265.

target: PM20D1; experiment: as above; settings: shRNA

Question: How did the sensor-assay potency score (higher = more potent) turn out when AATACAGTCACCACTGTCCCGC was run?
Answer: The sensor-assay potency score (higher = more potent) was -0.75.

Question: With TTGAATATGGTGAGTGCCGTGG as the sequence, how does the sensor-assay potency score (higher = more potent) read?
Answer: The sensor-assay potency score (higher = more potent) was -0.197.

Question: With TTGTCGTCCAGTGTGCCCCGAC as the sequence, how does the sensor-assay potency score (higher = more potent) read?
Answer: The sensor-assay potency score (higher = more potent) was -0.594.

Question: With TACATTTGTTAAGTCAAGCCTG as the sequence, how does the sensor-assay potency score (higher = more potent) read?
Answer: The sensor-assay potency score (higher = more potent) was 0.298.

Question: For TTTCTCTCCATAAACCTGCTTA, which sensor-assay potency score (higher = more potent) is on record?
Answer: Its sensor-assay potency score (higher = more potent) is 0.0874.

Question: With TTGGATAGTGAACAGGTGGCTA as the sequence, how does the sensor-assay potency score (higher = more potent) read?
Answer: Its sensor-assay potency score (higher = more potent) is -0.715.

Question: For TTGGACTGAGATTTTCTCGTTG, which sensor-assay potency score (higher = more potent) is on record?
Answer: Its sensor-assay potency score (higher = more potent) is 0.297.

Question: For TTTATGAATGTATTTTCCGAAC, which sensor-assay potency score (higher = more potent) is on record?
Answer: Its sensor-assay potency score (higher = more potent) is -1.32.

Question: For ATGACATTGAACTTGACCCCTG, which sensor-assay potency score (higher = more potent) is on record?
Answer: The sensor-assay potency score (higher = more potent) was -0.759.

Question: TTTCTCGTTGACTCCATGGATG was tested. Which sensor-assay potency score (higher = more potent) did it give?
Answer: The sensor-assay potency score (higher = more potent) was -0.946.

Question: How did the sensor-assay potency score (higher = more potent) turn out when TTGGACTGTCTGTCCAGGGTGA was run?
Answer: The sensor-assay potency score (higher = more potent) was 0.135.

Question: Which sensor-assay potency score (higher = more potent) does the source give for TGACATTGAACTTGACCCCTGC here?
Answer: The sensor-assay potency score (higher = more potent) was 0.0724.
